PubChem BioAssay AID686978 (National Center for Advancing Translational Sciences (NCATS), 2013)
Among all 420,000 compounds or so, about 64,000 (15%) were called active. Another 27% or so got no clear call; they are omitted. Calls follow the shape of the dose curve; as a rule, active = well fitted inhibition curve with a large enough effect; inconclusive = small, poorly fitted or top-dose-only effect; inactive = flat fitted curve, though single readings scatter. Not all results are given here. Entries that show only a call come without a potency.

experiment: qHTS for Inhibitors of human tyrosyl-DNA phosphodiesterase 1 (TDP1): qHTS in cells in absence of CPT; settings: DT40 Tdp1-/- hTDP1 cells, no CPT, ATP luminescence, 48 h; activity change, negative = growth inhibition: at 46.2 µM (top of the series); also: nearly all actives have a fitted effect of over 55% in size
Outline: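 No-CPT arm: Tdp1-/-;hTDP1 DT40 cells (400/well) plus compounds, incubated ≥48 hr at 37 °C. Readout CellTiter-Glo luminescence.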
Potency is read from the fitted curve at half-maximal effect.

Compound	Potency
CC(C)CNC(=O)C(=O)NCc1ccccc1	inactive
Cc1ccc(C(=O)Nc2ccc3[nH]c(=O)c(=O)[nH]c3c2)cc1	inactive
Cc1cccc(N2CCN(S(=O)(=O)c3ccc(-c4cc(C)no4)s3)CC2C)c1 (configuration not stated)	inactive
O=C(CCS(=O)(=O)c1cc(Br)cc2c1N(C(=O)C1CC1)CC2)Nc1ccc(Br)cc1F	inactive
CCCc1cc(=O)[nH]c(SCC(=O)Nc2ccc(S(=O)(=O)N3CCCC3)cc2)n1	inactive
Cn1c(SCC(=O)N2CCCCC2)nc2c(c1=O)SCC2	inactive
Cc1ccc(C(=O)O)c(NC=O)c1OCc1ccccc1	inactive
CCS(=O)(=O)C1=NSC2=NC(=O)/C(=C\c3cc(C)n(-c4cccc(OC)c4)c3C)C(=N)N21	inactive
Cn1cc(-c2ccccc2)cc(C#N)c1=O	inactive
O=C(OCc1cc(Cl)ccc1OC(F)F)c1cccnc1	inactive
OCc1nc(CO)n(Cc2ccccc2)n1	inactive
O=C(C[C@H]1C[C@H](C(=O)N2CCOCC2)[C@@]2(CCC3CCCC3)c3[nH]c4ccc(Cl)cc4c3CCN2C1=O)NCc1ccco1	23.1 µM (active)
O=C(CCC(=O)N1CC2CCCN2c2ccccc21)NCc1ccccc1Cl (configuration not stated)	16.4 µM (active)
COc1cccc2c(=O)n(CC(=O)N3CCCCCC3)ccc12	inactive
CC(C)CNC(=O)C(=O)NCC(c1ccc2c(c1)OCO2)N1CCOCC1 (configuration not stated)	inactive
Cc1nc(Cl)cc(N/N=C/c2ccccc2)n1	inactive
N[C@H](C(=O)O)c1ccc(C(=O)O)c(O)c1	inactive
COc1ccc(Br)c2c1C(=O)CC2	inactive
COc1ccc(N2CCN(CCCNC(=O)C3CCN(S(=O)(=O)N4CCOCC4)CC3)CC2)cc1	inactive
COc1ccc(N(C(=O)CNC(=O)c2ccco2)C(C(=O)NCC2CCCO2)c2ccccc2)cc1Cl (configuration not stated)	inactive
c1ccc2cc3c(NCCN4CCOCC4)ccnc3cc2c1	20.6 µM (active)
CN(C)c1ccnc2sc(C(=O)c3ccccc3)c(N)c12	inactive
C/C(=C\c1ccco1)CN1CCC(N2CCC(C(=O)N3CCOCC3)CC2)CC1	inactive
CCCc1cc(=O)n2[nH]c(NCc3ccc(CC)cc3)nc2n1	inactive
COc1ccc(N2CCN(CCNC(=O)c3nnc(Cc4c(F)cccc4Cl)o3)CC2)cc1	inactive

Compound	Potency
Cc1cc(N2C(=O)c3ccc(C(=O)NCc4ccccc4)cc3C2=O)no1	inactive
CCOC(=O)CN(C(=O)CN1CCOCC1)c1ccc(Br)cc1	inactive
O=C(Cn1cnc2c(nnn2-c2ccccc2)c1=O)N1CCC(Cc2ccccc2)CC1	20.6 µM (active)
Cc1cccc(OP(=O)(Nc2c(C)n(C)n(-c3ccccc3)c2=O)Oc2cccc(C)c2)c1	inactive
Nc1nonc1-n1nnc(C(=O)N/N=C/C2CCCCC2)c1-c1ccccc1	inactive
O=C(CC1NCCNC1=O)Nc1cc(Cl)cc(Cl)c1 (configuration not stated)	inactive
CCOC(=O)C1CCN(C(=O)C2CCN(S(=O)(=O)N3CCCC3)CC2)CC1	inactive
O=C(c1ccccc1)c1ccc2nc(N3CCCCC3)c3nncn3c2c1	13 µM (active)
CCC(C)C(NC(=O)C1CCC(=O)N1C(=O)OCc1ccccc1)C(=O)NC(C(=O)N1CCCC1C(N)=O)C(C)CC (configuration not stated)	inactive
O=C(O)/C=C/C(=O)Nc1ccc(F)cc1F	inactive
COc1cc2[nH]c(=O)n(CCC(=O)NC3CCN(Cc4ccccc4)CC3)c(=O)c2cc1OC	inactive
COc1cccc(CNc2nc3nc4c(c(=O)n3[nH]2)CCC4)c1	inactive
COc1cccc(OC)c1C(=O)Nc1nnc(C(C)C)s1	inactive
COC(=O)c1cc(NC(=O)CN2CCC(C(N)=O)(N3CCCCC3)CC2)cc(C(=O)OC)c1	inactive
Cc1ccc(Oc2nc3ccccc3n3c(C)nnc23)cc1	inactive
CCSc1ccccc1C(=O)Nc1ccc2c(c1)OCO2	inactive
CCOC(=O)c1c(C)[nH]c(CCC(=O)NCCCN2CCN(c3cccc(Cl)c3)CC2)c1C	16.4 µM (active)
Cc1noc(C)c1-c1ccc(C(=O)NCc2ccncc2)c2occc12	8.2 µM (active)
COc1cc2nc(Cl)nc(NCCO)c2cc1OC	inactive
OCCC1CN(Cc2cccn2-c2nccs2)CCN1CCc1ccccc1 (configuration not stated)	inactive
CCNCCC(=O)N1c2ccccc2Sc2ccc(NC(=O)OCC)cc21	13 µM (active)
CCC(=O)c1c[nH]c(C(=O)NCC2CCCO2)c1 (configuration not stated)	inactive
CC(C)(C(=O)N1CCC1(C)C(=O)NS(=O)(=O)c1ccc(Br)cc1)c1ccccc1 (configuration not stated)	inactive
Cc1ccc(C(=O)Nc2nc3ccc(Cl)cc3s2)o1	inactive
CC1(C)C2CCC13CS(=O)(=O)NC3C2 (configuration not stated)	inactive

Compound	Potency
COC(=O)c1ccc(S(=O)(=O)c2ccc(C(=O)OC)s2)s1	inactive
C=CCn1c(SCC(=O)Nc2ccc(NC(C)=O)cc2)nc2sc(C)c(C)c2c1=O	inactive
CN(C(=O)CC1C(=O)NCCN1Cc1ccc2ccccc2c1)C1CCOCC1 (configuration not stated)	inactive
CCCCn1c(N)c(N(CCC(C)C)C(=O)CC2OC(=O)c3ccccc32)c(=O)[nH]c1=O (configuration not stated)	inactive
CC(O)CN(Cc1ccc(Cl)cc1)CC(C)O (configuration not stated)	inactive
CC(=O)Nc1ccc(S(=O)(=O)N2CCn3cccc3C2C)cc1 (configuration not stated)	inactive
Cc1cccc(C=CC(=O)c2ccc(Cl)cc2)c1	13 µM (active)
COc1ccc(NC(=O)C(c2ccccc2)N2Cc3ccccc3C2=O)cc1 (configuration not stated)	inactive
CC(C)NC(=O)/C(C#N)=C\c1ccc(N(C)C)c(Br)c1	inactive
CC(=O)Cn1cnc2c(cnn2-c2ccccc2)c1=O	inactive
CCOCC(=O)NCc1ccc2c(c1)cc(C)n2C	inactive
Cc1cc(C)c2c(=O)[nH]c(SCC(=O)Nc3ccc(Br)cc3)nc2n1	inactive
COc1ccc(N2CCN(C(=O)[C@@H](NC(=O)c3cc(OC)cc(OC)c3)C(C)C)CC2)cc1	8.2 µM (active)
COc1ccc(/C=C2\SC(=S)N(CCC(=O)Nc3ccccn3)C2=O)cc1OC	inactive
COc1ccc(OC)c(NC(=O)C2CCN(S(=O)(=O)c3ccc(C)cc3)CC2)c1	inactive
O=C(Nc1ccc2ccccc2c1)/C(=C\c1ccc2c(c1)OCO2)NC(=O)c1ccco1	inactive
Cc1ccccc1NC(=O)CSc1nc2ccc(Nc3nc(N4CCOCC4)nc(N4CCOCC4)n3)cc2s1	14.6 µM (active)
Cc1cc2ccccn2c1C(=O)c1cccc(S(=O)(=O)N2CCOCC2)c1	16.4 µM (active)
Cc1oc(-c2ccccc2)nc1Cn1c(SCc2cccc(C(F)(F)F)c2)nc2cccnc21	25.9 µM (active)
COc1ccc(OC)c(-c2csc(NC(=O)COC(=O)C3CC3)n2)c1	inactive
C=CCSc1ccc(S(=O)(=O)N2CCN(C)CC2)cn1	inactive
COCC1CCN(C(=O)CCc2nnc(C3(c4ccc(Cl)cc4)CCC3)o2)C1 (configuration not stated)	inactive
Cc1ccc(F)c(S(=O)(=O)NC(=O)C2(C)CCN2C(=O)c2ccco2)c1 (configuration not stated)	inactive
Cc1ccc(-c2noc(CSc3nnc(-c4ccncc4)n3-c3ccc(F)cc3)n2)cc1	18.4 µM (active)
CCc1ccc(-c2cc(C)no2)cc1S(=O)(=O)NCCc1ccc(S(N)(=O)=O)cc1	inactive

Compound	Potency
CC(=O)Nc1ccc(N2C(=O)C3C4CC(=O)C(c5ccccc54)C3C2=O)cc1 (configuration not stated)	inactive
CCOC(=O)c1cc(NC(=O)c2cccnc2)ccn1	inactive
COc1ccc(NC(=O)C2CCC(CNC(=O)[C@@H]3Cc4ccccc4CN3)CC2)cc1 (some centres not stated)	inactive
C=CCn1c(-c2ccc(Cl)cc2)ccc(C#N)c1=O	inactive
CCC1CN(CCNC(=O)c2cccnc2C)Cc2cc(OC)ccc2O1 (configuration not stated)	inactive
CCOc1ccccc1/C=N/NC(=O)CNC(=O)COc1ccccc1	inactive
O=C(NCCCN1CCOCC1)c1ccc([N+](=O)[O-])cc1[N+](=O)[O-]	inactive
COc1cccc(C(=O)n2ccc(-c3cccs3)n2)c1	inactive
O=C(CNC(=O)c1cc2c(s1)CCC2)Nc1ccccc1Br	inactive
COC(=O)/C=C\C(=O)Nc1cccc([N+](=O)[O-])c1	2.06 µM (active)
COC(=O)Cn1cc(/C=C/[N+](=O)[O-])c2ccccc21	14.6 µM (active)
CC(=O)c1cc(C#N)c(N2CCCCC2)nc1C	inactive
COc1ccc(CNC(=O)COCc2cc(-c3cccs3)on2)cc1OC	23.1 µM (active)
Cc1cc2c(cc1C)NC(c1ccccn1)C1=C(CC(C)(C)CC1=O)N2 (configuration not stated)	inactive
COc1ccccc1CN(C)c1nnnn1-c1ccccc1	inactive
CSc1ccccc1NC(=O)CCS(=O)(=O)c1nc(-c2cccs2)cc(C(F)(F)F)n1	11.6 µM (active)
O=C(CO/N=C/c1ccccc1O)NNC(=O)c1ccccc1Cl	0.184 µM (active)
COc1cccc(C(=O)NC(=O)Nc2nc(C)cc(C(F)(F)F)n2)c1	inactive
O=S(=O)(c1cccc(-c2nnc(SC(F)F)n2-c2ccccc2)c1)N1CCCCC1	16.4 µM (active)
Cc1ccc(CCCOC(=O)C[N+]2(C)CCCCC2)cc1	inactive
CC(=O)Oc1cccc(C(=O)Nc2ccccc2NC(=O)c2cccc(OC(C)=O)c2)c1	inactive
O=C(O)C(NS(=O)(=O)c1cccc2nsnc12)c1ccccc1 (configuration not stated)	inactive
